A selection: hits, their analogues and other compounds. The true share with any hit is near 3%.
GCN5L2 inh = qHTS Assay for Inhibitors of GCN5L2 | AID 504327, 2011 | actives 0.21% (n = 390,000) | GCN5L2 HAT assay, ThioGlo1 CoA-SH fluorescence | Potency, µM (series often up to 58.9 µM), for inactives: at the highest dose activity change, negative = inhibition, actives largely listed as inhibitors | Histone acetyltransferase KAT2A (Homo sapiens), Q92830
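ThioGlo1-coupled HAT assay: 20nM GCN5L2, 70uM acetyl-CoA, 75uM H3(1-25) peptide, pH 7.5. Fluorescence read at 340/540nm at start and after 20 min at room temperature.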
ALOX12 inh = Primary qHTS assay for inhibitors of human arachidonate 12S-lipoxygenase (ALOX12): Round 2 | purified 12hLO, xylenol orange hydroperoxide absorbance | Potency, µM (series often up to 108 µM), for inactives: at the highest dose activity change, negative = inhibition, most hits filed as inhibitors | Polyunsaturated fatty acid lipoxygenase ALOX12 (Homo sapiens), P18054 | AID 1671190, 2021 | actives 1.1% (n = 580,000)
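Purified human 12hLO (150 nM final) in 25 mM Hepes, 0.01% Triton X-100, pH 7.0 was preincubated 15 min at room temperature with compound. Then 40 uM arachidonic acid was added, 30 min. Hydroperoxide was read by Fe-XO absorbance ratio 573/405 nm.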
VDR inhibitor = Inhibitors of the vitamin D receptor (VDR): qHTS. Vitamin D3 receptor (Homo sapiens), P11473. VDR-SRC2-3 peptide fluorescence polarization, 2 h. Potency, µM, for the others: max response, negative = inhibition, most hits filed as inhibitors. actives 0.93% (n = 400,000)
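Compounds are added to VDR with labelled SRC2-3 coactivator peptide and held 2 h at room temperature. Inhibition of the VDR–peptide interaction is then read as a change in fluorescence polarization.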
PLK1 PBD block = qHTS for Inhibitors of PLK1-PDB (polo-like kinase 1 - polo-box domain): Primary Screen. Serine/threonine-protein kinase PLK1 (Homo sapiens), P53350. Potency, µM, for inactives: max response, negative = inhibition, usual class: inhibitors. Plk1 PBD binding of FITC phosphopeptide, fluorescence polarization. actives 2.8% (n = 360,000); also: series mostly up to about 57 µM; nearly all actives have a fitted effect of over 65% in size
Target sequence (P53350 whole entry, looked up, the tested form may be a part): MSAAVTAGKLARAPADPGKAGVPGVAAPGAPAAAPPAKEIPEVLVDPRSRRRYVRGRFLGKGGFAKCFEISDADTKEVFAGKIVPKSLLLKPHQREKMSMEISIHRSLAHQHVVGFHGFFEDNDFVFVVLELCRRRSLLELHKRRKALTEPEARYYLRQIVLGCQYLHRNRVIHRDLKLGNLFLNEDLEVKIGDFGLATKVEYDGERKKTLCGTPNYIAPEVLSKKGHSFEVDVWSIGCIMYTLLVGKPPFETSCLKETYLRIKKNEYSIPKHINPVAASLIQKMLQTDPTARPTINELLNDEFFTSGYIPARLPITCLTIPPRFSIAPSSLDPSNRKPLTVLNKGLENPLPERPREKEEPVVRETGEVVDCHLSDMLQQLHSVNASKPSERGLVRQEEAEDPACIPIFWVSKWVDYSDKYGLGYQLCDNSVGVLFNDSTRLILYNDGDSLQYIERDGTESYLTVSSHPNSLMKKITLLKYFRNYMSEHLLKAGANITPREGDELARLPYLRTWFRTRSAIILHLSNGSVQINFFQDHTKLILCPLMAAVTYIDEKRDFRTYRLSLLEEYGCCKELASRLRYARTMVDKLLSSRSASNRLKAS
* marks the source's active call; other numbers are inactive results; ? = inconclusive; nt = no result given; ! = a repeat was not active; [ ] = dose if it differs, or a comment. Calls follow the shape of the dose curve; as a rule, active = well fitted curve in the direction sought with a large enough effect; inconclusive = small, poorly fitted or top-dose-only effect, or another doubt; inactive = no such curve, though single readings can be large; an effect the other way counts as inactive or inconclusive. % is scaled to controls: 0 for no effect and ±100 for the full control effect; potency is read from the fitted curve at half-maximal effect.

SMILES	GCN5L2 inh	ALOX12 inh	VDR inhibitor	PLK1 PBD block
COC(=O)c1nc(NC(=O)C(C)(C)C)n[nH]1	-12%	22%	9%	19µM*
C=CCNC(=O)NC(=O)CSc1nc(-c2ccco2)nc2ccccc12	nt	-20%	nt	nt
CS(=O)(=O)Nc1cccc(C2=NN(S(=O)(=O)c3ccccc3)C(c3ccco3)C2)c1 (stereo not drawn)	-7%	?	-14%	30µM*
Cc1ccccc1C(=O)Nc1cccc(N)c1	0%	1%	7%	-1%
CC(=O)c1ccc(NC(=O)CN(C)Cc2ccccc2N2CCCCC2)cc1	nt	16%	nt	nt
COc1cc2c(cc1OC)C(COc1ccccc1OC)N(C(=O)C(C)(C)C)CC2 (stereo not drawn)	-4%	?	0%	30µM*
CC[N+](C)(CC)CCCOC(=O)C1(c2ccccc2)CCCC1	nt	20µM*	nt	nt
COc1cc(OC)cc(-c2nc3ccccc3c(=O)n2OC(=O)c2ccccc2C)c1	-5%	-11%	-10%	-17%
CCC1CCCCN1S(=O)(=O)c1ccc2c(c1)c(=O)n(CC(=O)N1CCCC1)c(=O)n2C (stereo not drawn)	nt	3%	nt	nt
COc1ccc(C2=NS(=O)(=O)N(C)C(C(=O)N3CCOCC3)=C2)cc1	-11%	19%	-11%	-19%
COC(=O)CCC(=O)OC1(C)C(=O)C2=CN(CCCOC(C)C)C(c3ccc(OC)cc3)=CC2=C(Br)C1=O (stereo not drawn)	-16%	nt	?	?
Nc1cc(N)nc(SCC(=O)c2ccccc2)n1	-6%	-4%	-7%	24µM*
CCc1nnc2c(N(C)S(=O)(=O)c3ccc(C)cc3)nc3ccccc3n12	1%	1%	10%	-1%
N[C@@H](CSS(=O)(=O)O)C(=O)O	35µM*!	?	10µM*!	nt
Cc1cccc(C(=O)Oc2c(Br)cc(Br)cc2/C=N/NC(=O)c2ccncc2)c1	1%	-25%	?	30µM*
COc1ccccc1CN1C(=O)COC[C@@H]1[C@H](O)c1ccc(NC(=O)c2ccccc2)cc1	nt	-14%	nt	nt
COc1ccc(NC(=O)c2sc(=S)[nH]c2N)cc1	?	?	50µM*	?
CCOC(=O)c1c(NC(=O)CSc2ncccn2)sc2c1CCN(Cc1ccccc1)C2	-12%	-19%	-11%	24µM*
Cn1c(Cn2c(=O)sc3ccccc32)nnc1SCC(=O)NC1CCCC1	-2%	439%	-23%	24µM*
Cc1ccc(Nc2nc3ccccc3nc2NS(=O)(=O)c2cccs2)cc1Cl	nt	-2%	nt	nt
Cc1ccc(/C(C#N)=C\c2cccn2C)cc1	nt	45µM*	nt	nt
O=C(Cn1cc2c(n1)CCCCC2)NCc1ccccc1	-6%	29%[57.4 µM]	-6%	30µM*
Fc1ccc(/C=N\Nc2cccc(F)c2)cc1	-14%	14%	2%	-6%
Cc1nc2ccc(S(=O)(=O)NCc3ccccc3)cc2s1	nt	13%	nt	nt
COc1ccccc1Cc1nc2ccccc2nc1SCC(=O)Nc1ccccc1OC	nt	13%	nt	nt
SMILES	GCN5L2 inh	ALOX12 inh	VDR inhibitor	PLK1 PBD block
Oc1c(C(c2ccccc2Cl)N2CCCC2)ccc2cccnc12 (stereo not drawn)	-4%	?	?	7.5µM*
NC(CSS(=O)(=O)O)=NCCC12CC3CC(CC(O)(C3)C1)C2	-1%	-2%	40µM*	12µM*
CCCc1cc(=O)n2[nH]c(C)c(-c3ccccc3)c2n1	1%	?	-10%	-6%
Cc1cc(C)c(C(=O)COC(=O)COc2ccc(Cl)c(C)c2)cc1C	nt	33%	nt	nt
O=C(NC[C@H]1O[C@H](Cc2cc(COc3ccccc3)on2)CC[C@@H]1O)C1CCC1	nt	10%[176 µM]	nt	nt
Cn1nc(CC(=O)Nc2ccc(Cl)cc2)c2ccccc2c1=O	nt	-12%	nt	nt
Cc1ccc(Nc2cccc3ccccc23)cc1	nt	-26%	nt	nt
CC(C)(C)NC(=O)CNC(=O)C1CCCN1S(=O)(=O)c1ccc(Cl)s1 (stereo not drawn)	nt	42%	nt	nt
CCCCNC(=O)/C(=C\c1ccc([N+](=O)[O-])o1)NC(=O)c1ccccc1	-7%	-23%	-8%	21µM*
C/C(=N/O)c1cnn(-c2ccccc2)c1C	nt	36%	nt	nt
Cc1cc(C)c(S(=O)(=O)Nc2nnc(C)s2)c(C)c1	-2%	-11%	?	3.4µM*
COc1ccccc1CNC(=O)CCS(=O)(=O)Cc1ccc(C)cc1	-7%	-36%	?	27µM*
CSc1ccc(C2CC(=O)NC3=C2C(=O)CC(C)(C)C3)cc1 (stereo not drawn)	nt	0%	nt	nt
COc1cccc(-c2nccc(N(C)Cc3ccco3)n2)c1	-20%	-26%	35µM*	nt
O=c1c2cn[nH]c2nc(SCc2cc(=O)n3cc(Br)ccc3n2)n1-c1ccc(Br)cc1	-11%	1%	-6%	21µM*
O=C1CCC(C(=O)OCc2cc(Cl)ccc2OC(F)F)N1 (stereo not drawn)	-7%	0%	?	27µM*
Cc1ccc(Nc2cccccc2=O)cc1	-6%	-19%	-9%	9.5µM*
Cc1cccnc1NC(=O)Cn1nc(-c2ccccc2)oc1=S	-1%	12%	?	24µM*
O=c1[nH]c(CSc2nc3ccccc3o2)nc2cc(Cl)ccc12	nt	8.9µM*	nt	nt
O=C(C#Cc1ccccc1)c1ccc([N+](=O)[O-])cc1	0%	0%	14µM*	0.47µM*
CN(C)c1ccc(/C=N/n2c(COc3ccccc3)n[nH]c2=S)cc1	-17%	?	-13%	11µM*
COc1cccc(/C=C2\Oc3cc(OS(C)(=O)=O)ccc3C2=O)c1OC	nt	-3%	nt	nt
CCNC(=S)NS(=O)(=O)c1ccc(C)cc1	-8%	?	9%	8%
COc1cccc(NC(=S)N/N=C2\CC(C)(C)Oc3ccc(O)cc32)c1	7%	32µM*	-17%	-9%
CCOC(=O)CNC(=O)CSc1ncnc2c1cnn2-c1ccc(Cl)cc1	3%	25%	-7%	24µM*
SMILES	GCN5L2 inh	ALOX12 inh	VDR inhibitor	PLK1 PBD block
CC(=O)NCCNc1nc(-c2cccc(NS(C)(=O)=O)c2)nc2ccccc12	-6%	2.2µM*	-9%	nt
Cc1ccc(-c2csc(NC(=S)NC(=O)c3cccs3)n2)cc1	1%	-2%	-15%	-1%
O=C(O)C(c1c[nH]c2ccc(Cl)cc12)N1CCN(c2nsc3ccccc23)CC1 (stereo not drawn)	nt	7%	nt	nt
CCN(CC(=O)Nc1c(F)cccc1F)C(=O)Cc1ccc2c(c1)CCC2	-4%	?	6%	17µM*
COc1ccc(/C=C/c2ccc(=O)n(Cc3ccccc3)n2)cc1	-8%	?	?	12µM*
COc1cc(CC(=O)NC(c2ccccc2)c2ccccc2)cc(OC)c1OC	-4%	13%	?	21µM*
O=C(/C=C/c1ccc(-c2ccc(Cl)c(Cl)c2)o1)c1ccc(Br)cc1	nt	13µM*	nt	nt

From PubChem
